The list is not random: actives were taken first. Their share in the collection is about 3.7%.
TCR act – Activators of T cell receptors: qHTS campaign; AID 504894, 2011; Potency, µM (top dose mostly 9.22 µM), hits mostly activators; 330,000 tested, under 10 active; primary human leukocytes, anti-CD3, IL-2 HTRF, 48 h
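Using a-CD3 beads without co-stimulation, primary human leukocytes were exposed to compounds for 48 hr. An HTRF IL-2 kit measured the cytokine, with europium-to-d2 energy transfer producing emission at 665nm upon 320nm excitation.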
miR-21 reporter – qHTS Assay for Modulators of miRNAs and/orActivators of miR-21. HeLa miR-21 FLuc reporter, luciferase, 48 h. AID 2288, 2010. Potency, µM (titrated, usually from 38.3 µM), actives largely listed as activators. 340,000 tested, under 10 active;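 further: miR-21 action dims this reporter so a rising signal means less miR-21 action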
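Compounds were titrated across several concentrations (up to approximately 40 uM) and incubated 48 hours with HeLa miR-21-FLuc reporter cells (miR-21 target sequence downstream of FLuc, endogenous miR-21). Readout was firefly luciferase luminescence after lytic detection reagent.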
Nrf2 block – Nrf2 qHTS screen for inhibitors | A549 ARE-Fluc reporter, luciferase luminescence, 18-24 h | Potency, µM (series often up to 46 µM), actives largely listed as inhibitors | 2.1% of 360,000 active; further: nearly all actives have a fitted effect of over 60% in size
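Nrf2 activity is the BugLite luminescence, read 15 min after reagent at room temperature, following CellTiter-Fluor cytotoxicity readout (30 min, 37C). Compound titrations were applied for 18-24 h to 5000 A549 ARE_Fluc cells/well in 5% FBS OPTI-MEM.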
A549 tox – Nrf2 qHTS screen for inhibitors: counterscreen for cytotoxicity | AID 504648, 2011 | A549 ARE-Fluc cells, CellTiter-Fluor viability, 18-24 h | 0.16% of 390,000 active | Potency, µM (doses to about 46 µM), most hits filed as inhibitors
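A549 ARE_Fluc cells in 5% FBS OPTI-MEM were exposed to compounds in concentration-response for 18-24 h at 37 deg C. Viability was read by CellTiter-Fluor fluorescence (Ex 405/Em 525) after 30 min, before the luciferase read.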
ClpP mod – qHTS Assay for Activators of ClpP; Potency, µM (doses to about 57.5 µM); 1.9% of 340,000 active; purified B. subtilis ClpP, FRET peptide cleavage, 20 min; active means well fitted falling curve with a large enough effect; inconclusive means small, poorly fitted or top-dose-only effect; inactive means no such curve, though single readings can be large or run the other way; further: the source files actives as falling curves though it sought activators and does not explain the sign; nearly all actives have a fitted effect of over 65% in size
Target sequence (P80244 whole entry, looked up): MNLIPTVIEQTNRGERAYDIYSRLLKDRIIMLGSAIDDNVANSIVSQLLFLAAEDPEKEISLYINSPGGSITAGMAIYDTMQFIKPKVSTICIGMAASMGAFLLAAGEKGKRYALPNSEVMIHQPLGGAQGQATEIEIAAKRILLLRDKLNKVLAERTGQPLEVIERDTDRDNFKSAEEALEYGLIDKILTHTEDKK
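FRET quenching reversal measured ClpP activation: 10 microg/mL B. subtilis ClpP at pH 8 with the FRET-FV decapeptide, read at 430 nm after 320 nm excitation. The 20-min minus 0-min signal was scaled between DMSO/no-enzyme wells and ADEP (5.8 microM final).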
Nrf2 ARE act – qHTS of Nrf2 Activators. Potency, µM (highest dose often 46.1 µM), usual class: activators. 0.31% of 410,000 active. AID 624171, 2012. AREc32 ARE-luciferase reporter (MCF7-derived line), luminescence, 24 h; further: nearly all actives have a fitted effect of over 65% in size
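Quantitative high-throughput format: AREc32 reporter cells, 1000 per well, received compound by pin transfer and were incubated 24 hr at 37 deg C, 5% CO2, before Steady-Glo luminescence detection.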
Large screens that a line does not name were inactive. Unless noted, the call rests on the fitted dose curve; in most records, active means well fitted curve in the direction sought with a large enough effect; inconclusive means small, poorly fitted or top-dose-only effect, or another doubt; inactive means no such curve, though single readings can be large; an effect the other way counts as inactive or inconclusive.

Cc1ccc2nc(N/N=C\c3ccc([N+](=O)[O-])o3)nc(-c3ccccc3)c2c1	Nrf2 block inconclusive, A549 tox 23µM
Cc1ccc(Oc2coc3cc(O)ccc3c2=O)cc1	Nrf2 block 9.2µM
O=C(NC1CCN(Cc2ccccc2)CC1)c1ccc(S(=O)(=O)NCc2ccco2)cc1	Nrf2 block 6.5µM
COc1cc(OC)c2ccc(=O)oc2c1C(CCN1CCCC(C)C1)c1ccc2c(c1)OCO2 (stereo unspecified)	A549 tox 16µM
Cc1cc(=O)[nH]c2n[nH]c(-c3ccccc3)c12	ClpP mod 25µM
CN(Cc1ccccc1)C(=O)c1cccc(NC(=O)Cc2cccc([N+](=O)[O-])c2)c1	Nrf2 block 16µM (no result: miR-21 reporter)
OCCCCC#Cc1c(-c2ccsc2)sc2ccccc12	Nrf2 ARE act inconclusive
CCOc1ccc(NC(=O)CN(C)C(=O)C(C)Oc2ccc(Cl)cc2)cc1OCC (stereo unspecified)	Nrf2 block inconclusive (no result: miR-21 reporter)
CC1=C(C(=O)N(C)C)CC(CC(=O)NC2CCCC2)C(=O)N1Cc1ccccc1 (stereo unspecified)	none (no result: TCR act, miR-21 reporter, Nrf2 block, A549 tox)
COc1ccccc1NS(=O)(=O)c1cc(NC(=O)c2ccc(Cl)nc2)ccc1N1CCCC1	none (no result: miR-21 reporter)
COc1ccc(-c2noc(CCC(=O)NC3CCCCC3)n2)cc1	Nrf2 block 16µM
COCCn1c(C)cc(C(=O)COC(=O)c2ccc([N+](=O)[O-])o2)c1C	Nrf2 ARE act inconclusive
Cc1cccc(-c2noc(CCCC(=O)NC3CCCC3)n2)c1	Nrf2 block 9.2µM (no result: ClpP mod)
Cn1c(=O)c2c(ncn2CC(=O)Nc2cc(S(=O)(=O)N3CCCCC3)ccc2Cl)n(C)c1=O	Nrf2 block 21µM (no result: miR-21 reporter)
CC(=O)Oc1ccc(C(=O)O)cc1OC(C)=O	none
C=CCNc1oc(-c2cccc3ccccc23)nc1C#N	ClpP mod 3.2µM
COc1cc(CNC(=O)C2CC(O)CN2C(=O)Nc2ccccc2)cc(OC)c1OC (stereo unspecified)	none (no result: TCR act, miR-21 reporter, Nrf2 block, A549 tox)
COc1ccc(NC(=O)CSc2cn[nH]n2)cc1OC	none (no result: ClpP mod)
CC1(C)Cc2nc3oc4c(NCCCN5CCOCC5)ncnc4c3cc2CO1	none (no result: ClpP mod)
O=C(O)/C=C/c1nc(-c2ccccc2)n2ccccc12	ClpP mod 32µM
COc1ccc(CNC(=O)Cn2c(=O)c3cccn3c3ccccc32)cc1	Nrf2 block 12µM, ClpP mod inconclusive (no result: TCR act)
O=C(NCc1ccccc1)C(c1ccncc1)n1c(=O)c(-c2cc3ccccc3[nH]2)nc2ccccc21 (stereo unspecified)	none (no result: TCR act, miR-21 reporter, Nrf2 block, A549 tox, Nrf2 ARE act)
O=C(NCCc1ccccc1)[C@@H]1CC=C[C@@H]2CCN(C3CC3)C(=O)[C@@H]21	none (no result: TCR act, miR-21 reporter, Nrf2 block, A549 tox, Nrf2 ARE act)
COc1cc(C(=S)N2CCN(C)CC2)ccc1OCC(=O)NCc1ccccc1	none (no result: ClpP mod)
O=[N+]([O-])c1cc(Cl)c(O)c2ncccc12	Nrf2 block 21µM, A549 tox inconclusive (no result: ClpP mod)
CC(NC(=O)C1CCC1)c1ccc(Br)cc1 (stereo unspecified)	none
COc1ccc(/C=C/C(=O)NCc2cn(C)nc2C)cc1COc1ccc(Cl)cc1Br	ClpP mod 14µM (no result: Nrf2 block)
CCC1CCCCN1C(=O)COC(=O)c1n[nH]c2ccccc12 (stereo unspecified)	ClpP mod inconclusive
CCOC(=O)Cc1c(C)nc2c(-c3ccc(Cl)cc3)c(C)[nH]n2c1=O	Nrf2 block inconclusive, ClpP mod 14µM
C=CCCC(=O)N(C)CCO	none (no result: miR-21 reporter)
O=C(NCc1ccncc1)c1ccc(-c2ccc(F)c(F)c2)c2ccoc12	none (no result: TCR act, miR-21 reporter, Nrf2 block, A549 tox)
Cc1cc(C)n2nc(-c3ccco3)nc2n1	Nrf2 ARE act 13µM
Cc1nc2ccc(NC(=O)c3ccccc3)cc2s1	Nrf2 block inconclusive
O=C(OCc1cn([C@H]2CN(C(=O)C3CCCCC3)[C@@H](c3ccc(Cl)cc3)C[C@@H]2O)nn1)c1ccccc1	none (no result: TCR act, miR-21 reporter, Nrf2 block, A549 tox)
Cc1cc(C)cc(NC(=O)CCn2c(=O)c3cccn3c3ccccc32)c1	Nrf2 block 16µM
CC(NC(=O)c1ccc(F)cc1)c1nc2ccccc2[nH]1 (stereo unspecified)	none (no result: TCR act)
c1cn2c(-c3ccc(N4CCOCC4)cc3)cncc2n1	none (no result: TCR act, miR-21 reporter, Nrf2 block, A549 tox)
COc1cc(/C=N/Nc2nncn2N)ccc1OCc1c(C)no[n+]1[O-]	none
Cc1ccc2[nH]c3c(=O)n(CCc4cnc[nH]4)cnc3c2c1	ClpP mod 16µM
O=C(Nc1nnc(S(=O)(=O)N2CCCc3ccccc32)s1)c1ccc(Cl)cc1	none (no result: TCR act)
CC(NC(=O)c1cc2sccc2n1Cc1ccc(F)cc1)c1ccccc1 (stereo unspecified)	none (no result: TCR act)
Cc1ccc(S(=O)(=O)c2c(N)n(NC(=O)c3ccccc3C)c3nc4ccccc4nc23)cc1	Nrf2 block inconclusive, ClpP mod 32µM
CCc1cc2c(N3CCN(c4ccccc4)CC3)ncnc2s1	Nrf2 block 18.4µM
Cc1ccc(S(=O)(=O)c2c(N)n(CCC(C)C)c3nc4ccccc4nc23)cc1	miR-21 reporter inconclusive, Nrf2 block inconclusive, A549 tox inconclusive, ClpP mod 25µM
COC(=O)c1sccc1S(=O)(=O)N(CC(=O)NCc1ccc(C)cc1)c1ccc(C)c(C)c1	none (no result: TCR act)
O=c1oc2c(-c3ccc([N+](=O)[O-])cc3)cc(O)cc2s1	Nrf2 ARE act 22µM (no result: ClpP mod)
COc1ccc(NC(=O)Cn2c(SCc3cccc(Cl)c3)nc3ccncc32)c(OC)c1OC	none (no result: TCR act)
COc1ccc(/C=C2\CCCC3C2=NN(C(=O)COC(=O)CNC(=O)c2ccccc2)C3c2ccc(OC)cc2)cc1 (stereo unspecified)	Nrf2 block 13µM, ClpP mod inconclusive (no result: A549 tox)
CC1CNCCN1S(=O)(=O)c1cccc2cnccc12 (stereo unspecified)	Nrf2 block 18µM
O=[N+]([O-])c1ccc(/C=N/Nc2nc(N3CCCC3)nc(N3CCCC3)n2)o1	Nrf2 block 23µM, A549 tox inconclusive
CC(=O)N1CCc2cc(S(=O)(=O)N3c4ccccc4CC3C)ccc21 (stereo unspecified)	Nrf2 block 15µM
Cc1oc(C(=O)O)cc1COc1ccc2c(C)cc(=O)oc2c1	ClpP mod inconclusive
Cc1cc(=O)[nH]c(-c2ccccc2)n1	none
O=C(Nc1ccc(S(=O)(=O)NCc2ccco2)cc1)c1ccncc1	Nrf2 block 13µM
